This is a sample that favours compounds with a hit; in the whole collection about 4% have one here.
HIF-2a block – inhibitors of HIF-2a | 786-0 RCC cells HIF-2a reporter, luciferase luminescence, overnight | inhibition, % at 18.8 µM | 0.72% of 360,000 active | AID 624352;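 active means inhibition of the luminescence signal of 40% or more relative to plate controls, in a single-dose primary screen at 18.75 µM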
TWEAK Fn14 block – TWEAK-Fn14 signaling inhibition; TWEAK-stimulated Fn14 reporter cells, luciferase luminescence, 8 h; inhibition, % at 10 µM; 2% of 360,000 active; in the data active means inhibition above about 50%
Peg3 promoter – Peg3 promoter activity inhibition; HeLa PEG-Prom luciferase reporter, luminescence, overnight; inhibition, % at 20 µM; 1.7% of 360,000 active; AID 588405;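 active means inhibition of at least 50% at 20 µM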
KKLEB tox – counter-screen for CF NF-kB inhibitors: cytotoxicity. KKLEB CF airway cells viability, ATPlite luminescence, overnight; active compounds read low; cells stimulated with P. aeruginosa culture filtrate. activity change (cytotoxicity), % at 5 µM. 0.36% of 360,000 active. AID 602141;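 active means corrected activity change at or below -50% at 5 µM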
TROY signal inh – inhibitors of TROY-dependent NF-kB signaling | 0.98% of 360,000 active | Q293 LMP1-TROYcd NF-kB luciferase reporter, 4 h | inhibition, % at 10 µM;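 active means compounds whose plate-normalised and pattern-corrected inhibition of the luciferase reporter signal at the single screening dose is 50% or more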
CF NFkB block – cystic fibrosis NF-kB activation inhibition; 0.86% of 360,000 active; KKLEB NF-kB-GFP reporter, PAF-induced, GFP fluorescence overnight; inhibition, % at 5 µM;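 active means at least 50% inhibition at 5 µM, scaled per plate between neutral and stimulator controls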;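 further: PAF is a Pseudomonas aeruginosa culture filtrate used as stimulus; plate controls were PAF-stimulated DMSO wells for no effect and unstimulated DMSO wells for full effect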
* hit, by the source's call.

How did CCN1CCN(CCNC(=O)CCCn2nc(C)c3c(C)n(-c4ccc(C)cc4)nc3c2=O)CC1 do in these assays?
HIF-2a block: 4.6; TWEAK Fn14 block: 1.9; Peg3 promoter: -2.1; KKLEB tox: 2.8; TROY signal inh: 19.5; CF NFkB block: 7.8

How did COc1ccc(OCc2cc(C(=O)N(C)C3CCOCC3)no2)c2ccccc12 do in these assays?
HIF-2a block: -177.1; TWEAK Fn14 block: 78.9*; Peg3 promoter: -254.6; KKLEB tox: -20.0; TROY signal inh: -34.3; CF NFkB block: -35.4

How did CCOC(=O)c1nc(NNC(=O)c2ccc([N+](=O)[O-])cc2)sc1C do in these assays?
HIF-2a block: -20.0; TWEAK Fn14 block: 36.3; Peg3 promoter: 68.3*; KKLEB tox: 8.6; TROY signal inh: 34.0; CF NFkB block: -10.1

What do the screens show for `CCSc1nsc(NC(=O)Nc2cccc(F)c2)n1`?
HIF-2a block: -244.2; TWEAK Fn14 block: 55.4*; Peg3 promoter: -92.0; KKLEB tox: -44.4; TROY signal inh: 47.9; CF NFkB block: 32.8

Results for CC(C)(C)Cc1c(-c2cccc(Br)c2)nc2ccc(Cl)cn12 ?
HIF-2a block: -40.0; TWEAK Fn14 block: -11.6; Peg3 promoter: -17.1; KKLEB tox: -17.7; TROY signal inh: -24.2; CF NFkB block: 10.1

What do the screens show for `CCCCNC(=O)c1sc(=S)n2c1[nH]c(=O)c1ccccc12`?
HIF-2a block: -9.3; TWEAK Fn14 block: -19.3; Peg3 promoter: 20.6; KKLEB tox: -37.2; TROY signal inh: 56.4*; CF NFkB block: 40.8

What do the screens show for `N#Cc1ccc(CSc2nc(N)cc(=O)[nH]2)cc1`?
HIF-2a block: 14.0; TWEAK Fn14 block: 71.7*; Peg3 promoter: 20.0; KKLEB tox: 1.0; TROY signal inh: 17.7; CF NFkB block: -35.8

How did CCN1CCc2c(sc(NC(=O)c3cc4ccccc4cc3OC)c2C(N)=O)C1 do in these assays?
HIF-2a block: 26.1; TWEAK Fn14 block: -15.4; Peg3 promoter: 109.9*; KKLEB tox: -16.9; TROY signal inh: -12.0; CF NFkB block: -15.5

How did N#Cc1cccc(S(=O)(=O)NCC(=O)OCC(=O)NCc2ccccc2)c1 do in these assays?
HIF-2a block: -0.4; TWEAK Fn14 block: -1.4; Peg3 promoter: 13.0; KKLEB tox: -5.1; TROY signal inh: 0.7; CF NFkB block: 2.2

What do the screens show for `CCCCCCSc1ccc(-c2nc3ccc(C)cn3c2NCc2ccccc2)cc1OC`?
HIF-2a block: -182.9; TWEAK Fn14 block: -25.8; Peg3 promoter: -123.4; KKLEB tox: -5.4; TROY signal inh: -26.7; CF NFkB block: 20.2

How did O=C(NCc1ccccc1F)c1ccc2c(c1)OCO2 do in these assays?
HIF-2a block: -22.7; TWEAK Fn14 block: 34.2; Peg3 promoter: -35.9; KKLEB tox: 11.5; TROY signal inh: 3.5; CF NFkB block: -2.7

How did Cc1ccc(C(=O)Nn2cnnc2)cc1Cl do in these assays?
HIF-2a block: 27.5; TWEAK Fn14 block: -4.5; Peg3 promoter: 7.5; KKLEB tox: -1.2; TROY signal inh: 11.7; CF NFkB block: 6.8

What do the screens show for `Cc1ccc2nc(SC(C)C(=O)N3CCOCC3)[nH]c2c1` (centres undefined)?
HIF-2a block: -190.5; TWEAK Fn14 block: 37.9; Peg3 promoter: -247.4; KKLEB tox: 8.5; TROY signal inh: -22.1; CF NFkB block: 14.5

Results for CC1(Cc2cccc(C(F)(F)F)c2)C(=O)Nc2ccc(-c3ccc(F)c(Cl)c3)cc21 (centres undefined) ?
HIF-2a block: 9.9; TWEAK Fn14 block: 17.6; Peg3 promoter: 37.3; KKLEB tox: -12.5; TROY signal inh: 5.6; CF NFkB block: 21.4

Results for COc1ccc(Cn2cc3c(-c4ccc(F)cc4)nnc-3c3cc(OC)c(OC)cc32)cc1 ?
HIF-2a block: -13.2; TWEAK Fn14 block: -202.6; Peg3 promoter: 100.7*; KKLEB tox: -43.1; TROY signal inh: -33.2; CF NFkB block: -70.1

Results for COc1ccc(C2/C=C\CN3CCC[C@H]3C(=O)N2Cc2ccc(F)cc2)cc1 (some centres undefined) ?
HIF-2a block: 1.6; TWEAK Fn14 block: -15.7; Peg3 promoter: -4.9; KKLEB tox: 8.8; TROY signal inh: -16.6; CF NFkB block: 9.5

How did Cc1cc(NC(=O)c2cccs2)ncc1NC(=O)C(C)(C)C do in these assays?
HIF-2a block: -79.6; TWEAK Fn14 block: 46.7; Peg3 promoter: -146.8; KKLEB tox: -4.5; TROY signal inh: 51.5*; CF NFkB block: -0.7

Results for Cc1ccc(-c2nc(N/N=C/c3cccnc3)c3ccccc3n2)cc1 ?
HIF-2a block: -221.0; TWEAK Fn14 block: 43.3; Peg3 promoter: -113.6; KKLEB tox: -71.3*; TROY signal inh: -2.9; CF NFkB block: -28.3

What do the screens show for `O=C(NCCN1CCN(c2ccccc2)CC1)Nc1ccccc1Br`?
HIF-2a block: 2.1; TWEAK Fn14 block: 24.7; Peg3 promoter: 24.0; KKLEB tox: 2.9; TROY signal inh: -5.9; CF NFkB block: -3.8

Results for CC(=O)Nc1ccc(S(=O)(=O)NCC(=O)OCC(=O)N2CC(C)OC(C)C2)cc1 (centres undefined) ?
HIF-2a block: 2.0; TWEAK Fn14 block: -3.5; Peg3 promoter: -0.2; KKLEB tox: -7.4; TROY signal inh: 22.0; CF NFkB block: -18.4

Results for CCCCN1C(=O)c2ccc(C(=O)Nc3ccc(C)c(S(=O)(=O)N(C)C)c3)cc2C1=O ?
HIF-2a block: 16.3; TWEAK Fn14 block: 91.0*; Peg3 promoter: 35.6; KKLEB tox: 24.3; TROY signal inh: 54.7*; CF NFkB block: -19.5

How did COc1cccc(CNC(=O)CN2c3cccc4cccc(c34)S2(=O)=O)c1 do in these assays?
HIF-2a block: -22.0; TWEAK Fn14 block: 0.9; Peg3 promoter: -12.1; KKLEB tox: 2.0; TROY signal inh: -24.6; CF NFkB block: -18.4

Results for CCOC(=O)C1(C)CCCCN1C(=O)c1cccc(Cl)c1 (centres undefined) ?
HIF-2a block: 8.1; TWEAK Fn14 block: 4.3; Peg3 promoter: -1.1; KKLEB tox: -5.8; TROY signal inh: 2.8; CF NFkB block: -16.0

What do the screens show for `CC[C@]1(C(=O)OC)[C@H]2C(=O)N(C)C(=O)[C@H]2[C@H]2CN=C(SCc3ccc(OC)cc3)N21`?
HIF-2a block: 4.6; TWEAK Fn14 block: 4.6; Peg3 promoter: -21.6; KKLEB tox: 1.9; TROY signal inh: -14.7; CF NFkB block: 3.0

Results for COc1ccc(CCNC(=O)c2cc3c(=O)n4ccccc4nc3n(C3CCCCC3)c2=N)cc1OC ?
HIF-2a block: 6.6; TWEAK Fn14 block: -22.6; Peg3 promoter: 33.8; KKLEB tox: -1.3; TROY signal inh: -6.2; CF NFkB block: 12.6

What do the screens show for `Cc1nc(Nc2nc3ccccc3o2)nc2c1CCC2`?
HIF-2a block: 26.4; TWEAK Fn14 block: 91.0*; Peg3 promoter: 47.8; KKLEB tox: 18.2; TROY signal inh: 31.6; CF NFkB block: -33.1

Results for O=C(CSc1n[nH]c(-c2ccccn2)n1)Nc1ccc(Cl)cc1 ?
HIF-2a block: 16.0; TWEAK Fn14 block: 5.2; Peg3 promoter: 53.5*; KKLEB tox: -0.9; TROY signal inh: 4.5; CF NFkB block: 9.7

How did O=C(c1nc[nH]c1C(=O)N1CCN(c2ccccc2)CC1)N1CCN(c2ccccc2)CC1 do in these assays?
HIF-2a block: 2.9; TWEAK Fn14 block: -11.3; Peg3 promoter: -0.6; KKLEB tox: -8.0; TROY signal inh: 15.1; CF NFkB block: 2.0
